From PubChem BioAssay (NCATS) come the findings set out here.

The structures appear in SMILES notation. Values without a mark were called inactive. Results filed as inconclusive are left out. Calls of active or inactive are those of the source. Calls follow the shape of the dose curve; as a rule, active = well fitted curve in the direction sought with a large enough effect; inconclusive = small, poorly fitted or top-dose-only effect, or another doubt; inactive = no such curve, though single readings can be large; an effect the other way counts as inactive or inconclusive.

Assay [1] concerns the target Calcium and integrin-binding protein 1 (Homo sapiens) (UniProt Q99828). The experiment in a line: Primary qHTS for Identification of Calcium Integrin Binding Protein 1 (CIB1) Competitor (AID 1508620).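 Also: GST tagged CIB1 binding a fluorescein labelled alphaIIb integrin peptide tracer; top concentration of the series differs between compounds; % is scaled to controls: 0 for no effect and ±100 for the full control effect.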 The essentials: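 CIB1-GST (1 uM final) and compound incubated 15 min at room temperature before adding FITC-alphaIIb peptide tracer (100 nM final). Competition for binding read by fluorescence polarization (ex 480, em 540) after another 15 min at room temperature.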
For orientation: qHTS replaces the single test concentration by a dilution series.

Assay [2] deals with Glutathione peroxidase 1 (Homo sapiens) (UniProt P07203). The experiment in a line: Primary qHTS Assay for Inhibitors of Recombinant Selenoprotein Glutathione Peroxidase 1 (GPX1) (AID 1845191). Also: nearly all actives have a fitted effect of over 65% in size. As to activity, negative = inhibition: % is scaled to controls: 0 for no effect and ±100 for the full control effect. The method in brief:
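NADPH consumption tracked by fluorescence at 340/450 nm between t=0 and t=15 min, room temperature. Final mix: 10 nM GPX1, 100 nM glutathione reductase, 1 mM GSH, 0.5 mM NADPH, 0.5 mM cumene hydroperoxide, 0.01% BSA; 30 min compound–enzyme preincubation.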

In assay [3] the target is Phospholipid hydroperoxide glutathione peroxidase GPX4 (Homo sapiens) (UniProt P36969). Nature of the assay: Primary qHTS Assay for Inhibitors of Recombinant Selenoprotein Glutathione Peroxidase 4 (GPX4) (AID 1845192). Also: % is scaled to controls: 0 for no effect and ±100 for the full control effect; nearly all actives have a fitted effect of over 65% in size. The settings on record: outcome: dose series up to 50 µM unless noted. The method in brief: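 NADPH consumption followed by fluorescence at 340/450 nm, t=0 and after 15 min at room temperature. Reaction started with cumene hydroperoxide (0.5 mM final) after 30 min compound–GPX4 preincubation; final 200 nM GPX4, 100 nM GR, 1 mM GSH, 0.5 mM NADPH.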

The target in assay [4] is Luciferin 4-monooxygenase (Photinus pyralis) (UniProt P08659). Nature of the assay: Primary firefly luciferase (FLuc) qHTS assay for identification of artifact compounds. (AID 1845220). Also: nearly all actives have a fitted effect of over 60% in size.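 As to activity change, negative = inhibition: plate controls were DMSO vehicle for no effect and no enzyme for full effect.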 The method in brief: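 FLuc 10 nM; luciferin 10 uM; ATP 10 uM; Tris-acetate pH 7.6, Mg-acetate 10 mM; 15 min RT preincubation; 5 min reaction; luminescence.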
Assay [5] is described as follows: Primary fluorescence-based thiol-reactive (MSTI) qHTS assay for identification of artifact compounds. (AID 1845221). Also: nearly all actives have a fitted effect of over 65% in size. Also: potency is read from the fitted curve at half-maximal effect. The method in brief:
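A multi-concentration qHTS design tested compounds against 4 uM MSTI, pH 7.4 phosphate-buffered saline. Plates were protected from light for 1 h at room temperature before imaging fluorescence.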

Assay [6] relates to Nanoluciferase (engineered Oplophorus gracilirostris luciferase). Nature of the assay: Primary Nanoluciferase (NLuc) qHTS assay for identification of artifact compounds. (AID 1845222).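 Also: NLuc secreted into diluted conditioned medium of S16 cells; 0% = DMSO and -100% = no enzyme.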 The method in brief: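 NLuc from S16 cell medium (1:55) plus test compounds, 15 min, room temperature. Luminescence after Nano-Glo (1:100) addition, 5 min.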
Assay [7] in a line: Primary redox qHTS assay for identification of artifact compounds. (AID 1845223).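 Also: 0% = DMSO and 100% = reference compound.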 The essentials: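 Redox-cycling detection via DTT (250 uM final) oxidation coupled to Amplex Red (25 uM)/HRP (250 mU/mL) in HBSS. 15 min preincubation plus 30 min after DTT, room temperature. Ex/Em 525/598 nm; 4-parameter Hill fit against DMSO and 10 uM DA3003.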
In another assay the test system is C33A. Nature of the assay: Primary qHTS to identify gynecologic anti-cancer compounds using libraries of approved drugs and bioactive compounds (AID 1345084). Also: nearly all actives have a fitted effect of over 55% in size. Also: potency is read from the fitted curve at half-maximal effect. As to activity change, negative = cytotoxicity: % is scaled to controls: 0 for no effect and ±100 for the full control effect. The settings on record: Gynecologic cancer cell panel viability, ATPlite luminescence, 48 h; series mostly up to 57.5 µM. The essentials: (§1)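 ATP-based viability (ATPlite), 1,000 cells/well, 16 h pre-incubation, 48 h compound at 37 C, 5% CO2, 15 min RT before read.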

The subject of a further assay is CASKI. The description is as above. The settings on record: Gynecologic cancer cell panel viability, ATPlite luminescence, 48 h; series mostly up to 57.5 µM. The method in brief: as §1
On the technique in general: ATP-based viability assays read luminescence as a measure of living cells.

The test system of the next assay is Es-2. The assay is described as above. The settings on record: Gynecologic cancer cell panel viability, ATPlite luminescence, 48 h; series mostly up to 57.5 µM. The essentials:
as §1

Another assay concerns HeLa. Described as above. Particulars: Gynecologic cancer cell panel viability, ATPlite luminescence, 48 h; series mostly up to 57.5 µM. The method in brief:
as §1

The subject of another assay is Hek293T. Described as above. The settings on record: Gynecologic cancer cell panel viability, ATPlite luminescence, 48 h, control line for the selectivity index; series mostly up to 57.5 µM. The method in brief: as §1
The next assay has as its system JEG-3. The description is as above. Particulars: Gynecologic cancer cell panel viability, ATPlite luminescence, 48 h; series mostly up to 57.5 µM. The essentials: as §1
The subject of the next assay is OV90. The assay is described as above. Particulars: Gynecologic cancer cell panel viability, ATPlite luminescence, 48 h; series mostly up to 57.5 µM. The essentials:
as §1

In the next assay the test system is PA-1. The assay is described as above. The settings on record: Gynecologic cancer cell panel viability, ATPlite luminescence, 48 h; series mostly up to 57.5 µM. The method in brief: as §1
Another assay deals with Tov-21-G. The assay is described as above. Particulars: Gynecologic cancer cell panel viability, ATPlite luminescence, 48 h; series mostly up to 57.5 µM. The essentials: as §1
In another assay the test system is Tov112D. The description is as above. The settings on record: Gynecologic cancer cell panel viability, ATPlite luminescence, 48 h; series mostly up to 57.5 µM. The essentials: as §1
The test system of assay [8] is Zika virus NS2B-NS3 protease (linked construct). The experiment in a line: Primary screen NINDS Rhodamine qHTS for Zika virus inhibitors (AID 1347160). Also: % is scaled to controls: 0 for no effect and ±100 for the full control effect; nearly all actives have a fitted effect of over 55% in size. The method in brief:
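Aprotinin served as in-plate control. Conditions: 25 nM linked NS2B-NS3, pH 8.0 Tris buffer, titrated compounds, 15 min preincubation and 15 min reaction with 1.5 microM Rhod110 substrate at room temperature.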

The nature of assay [9]: Primary qHTS for inhibitors of nuclear receptor binding SET domain protein 2 (NSD2) in an isogenic RCH-ACV NSD2 p.E1099K mutant (9B) (AID 1645876). Also: potency is read from the fitted curve at half-maximal effect; nearly all actives have a fitted effect of over 70% in size.
Assay [10] can be described thus: Primary qHTS for inhibitors of nuclear receptor binding SET domain protein 2 (NSD2) in an RCH-ACV wild type WT cells (2C) (AID 1645877). Also: potency is read from the fitted curve at half-maximal effect; nearly all actives have a fitted effect of over 70% in size.

Phospholipid hydroperoxide glutathione peroxidase GPX4 (Homo sapiens), sequence (P36969 whole entry, looked up): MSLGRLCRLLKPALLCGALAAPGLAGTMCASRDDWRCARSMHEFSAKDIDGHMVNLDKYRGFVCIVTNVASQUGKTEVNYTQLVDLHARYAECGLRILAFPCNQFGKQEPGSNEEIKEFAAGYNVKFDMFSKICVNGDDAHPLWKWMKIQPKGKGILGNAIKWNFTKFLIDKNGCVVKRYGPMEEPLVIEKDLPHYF
Calcium and integrin-binding protein 1 (Homo sapiens), sequence (Q99828 whole entry, looked up): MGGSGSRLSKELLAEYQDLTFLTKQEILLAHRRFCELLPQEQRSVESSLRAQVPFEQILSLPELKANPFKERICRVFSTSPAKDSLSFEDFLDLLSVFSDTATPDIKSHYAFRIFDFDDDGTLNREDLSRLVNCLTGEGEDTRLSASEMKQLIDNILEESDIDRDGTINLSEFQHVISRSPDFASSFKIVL
Glutathione peroxidase 1 (Homo sapiens), sequence (P07203 whole entry, looked up): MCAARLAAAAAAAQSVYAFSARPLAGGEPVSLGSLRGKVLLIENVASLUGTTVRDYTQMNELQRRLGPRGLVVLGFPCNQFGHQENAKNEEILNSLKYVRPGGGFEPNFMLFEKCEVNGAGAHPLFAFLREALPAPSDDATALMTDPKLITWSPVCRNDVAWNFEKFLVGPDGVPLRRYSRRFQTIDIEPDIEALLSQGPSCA

`CNc1ccc([N+](=O)[O-])cc1-n1cnc(-c2ccc(C(F)(F)F)cc2)c1`: the result in assay [1] was inactive. Moreover, the Potency entry in assay [2], in [3], in assay [4], in assay [5], in assay [6] and in assay [7] was “inactive” each time. The Potency result in the assay with C33A, in the assay on CASKI, in the assay with Es-2, with HeLa, in the assay with Hek293T and with JEG-3 was “inactive” throughout. The Potency result with OV90, with PA-1, in the assay on Tov-21-G and in the assay with Tov112D was “inactive” each time.
Take `C=C1[C@@H](C2=CC(=O)OC2)CC[C@@]2(O)[C@@H]1CC1[C@H]2CC[C@@H]2C[C@@H](O[C@H]3O[C@@H](C)[C@@H](O[C@@H]4O[C@H](CO[C@@H]5O[C@H](CO)[C@@H](O)[C@H](O)[C@H]5O)[C@@H](O)[C@H](O)[C@H]4O)[C@H](OC)[C@H]3O)CC[C@]12C` (some centres not stated): the Potency result in [8], in assay [2] and in assay [3] was “inactive” each time. For the same compound, the result in [1] was inactive. Moreover, the Potency is 1.94 µM (active) in assay [9], 3.55 µM (active) with C33A, 3.16 µM (active) in the assay with Tov-21-G and 2.24 µM (active) in the assay with Tov112D. Further, the activity change, negative = inhibition in assay [4] is 0.528% [at 11.6 µM]. Besides, in assay [6], the activity, negative = inhibition was -0.15% [at 11.6 µM]. Further, the activity change, negative = cytotoxicity was -6.72% [at 11.6 µM] in the assay on CASKI and -0.0855% [at 11.6 µM] in the assay with OV90.
As for `CNCc1ccc(C)c(NC(=O)c2ccc(Nc3nc(-c4ccccc4)c4ccccc4n3)cc2)c1`, the result in assay [1] was inactive. The Potency in assay [9] and in assay [10] was 7.42 µM (active) each time. Also, the Potency result (in assay [2]; in [3]; in [4]; in [5]; in assay [6]; in the assay on C33A) was “inactive” throughout. Also, the Potency entry in the assay on CASKI, in the assay with Es-2, in the assay with HeLa, in the assay with Hek293T, with JEG-3 and in the assay with OV90 was “inactive” each time. The Potency result in the assay on Tov-21-G and in the assay with Tov112D was “inactive” each time.
Take `Nc1nc(NCC2CCC(CNS(=O)(=O)c3cccc4ccccc34)CC2)nc2ccccc12` (configuration not stated): the Potency entry in [8], in [2], in [3], in assay [4], in assay [5] and in assay [7] was “inactive” throughout. In addition, the Potency entry with C33A, in the assay with CASKI, in the assay with Es-2, in the assay on HeLa, in the assay with Hek293T and with JEG-3 was “inactive” in each case. Further, the Potency result with PA-1 and with Tov-21-G was “inactive” throughout. In addition, in [1], the result was inactive. Also, the Potency in assay [9] was 4.09 µM (active); in assay [10], 2.58 µM (active).
For the compound `Cc1cc2nc(NCCCO)n(CC(=O)c3cc(C(C)(C)C)c(O)c(C(C)(C)C)c3)c2cc1C`, the outcome in assay [1] was inactive. The Potency in assay [9] was 8.17 µM (active). Also, the Potency result (in assay [2]; in assay [3]; in assay [4]; in assay [6]; in [7]; with CASKI) was “inactive” each time. Besides, the Potency entry in the assay with Es-2, in the assay on HeLa, in the assay with Hek293T, in the assay with JEG-3, in the assay on OV90 and with PA-1 was “inactive” each time. Besides, the Potency result in the assay with Tov-21-G and with Tov112D was “inactive” each time.
Consider `COc1ccc(CNC(=O)Nc2ncc([N+](=O)[O-])s2)cc1`, for which the Potency entry (in [8]; in assay [2]; in assay [3]; in [6]; in assay [7]; with CASKI) was “inactive” throughout. The Potency result with JEG-3, in the assay on Tov-21-G and with Tov112D was “inactive” in each case. Moreover, the result in assay [1] was inactive. The Potency is 18.6 µM (active) in [9], 18.6 µM (active) in assay [10] and 2.67 µM (active) in assay [5].
